# Screening results from PubChem.
# This excerpt belongs to a sample that is enriched for hits.
# 12-LOX inh = inhibitors of human 12S-lipoxygenase ALOX12; P18054; purified 12hLO, xylenol orange hydroperoxide absorbance; actives 1.1% (n = 580,000); Potency, µM (titrated, usually from 108 µM), for inactives: at the top dose activity change, negative = inhibition, usual class: inhibitors; also: potency is read from the fitted curve at half-maximal effect
# Target sequence (P18054 whole entry, looked up): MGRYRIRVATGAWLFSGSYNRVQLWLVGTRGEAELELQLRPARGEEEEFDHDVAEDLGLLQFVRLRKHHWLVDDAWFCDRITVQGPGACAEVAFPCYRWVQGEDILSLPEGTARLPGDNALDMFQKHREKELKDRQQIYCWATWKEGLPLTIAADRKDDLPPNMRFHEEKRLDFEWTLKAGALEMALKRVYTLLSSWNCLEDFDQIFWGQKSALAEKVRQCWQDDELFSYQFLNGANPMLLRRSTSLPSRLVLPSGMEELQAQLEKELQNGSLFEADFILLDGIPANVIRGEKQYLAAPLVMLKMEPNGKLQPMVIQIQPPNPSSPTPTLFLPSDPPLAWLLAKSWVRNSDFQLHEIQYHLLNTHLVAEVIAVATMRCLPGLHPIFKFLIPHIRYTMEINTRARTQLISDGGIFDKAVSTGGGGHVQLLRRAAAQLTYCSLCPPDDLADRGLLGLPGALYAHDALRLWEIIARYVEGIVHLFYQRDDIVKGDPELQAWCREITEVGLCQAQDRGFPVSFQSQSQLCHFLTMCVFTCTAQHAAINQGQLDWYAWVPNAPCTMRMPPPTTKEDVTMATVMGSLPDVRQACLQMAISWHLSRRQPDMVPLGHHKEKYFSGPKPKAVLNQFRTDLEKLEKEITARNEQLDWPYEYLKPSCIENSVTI
#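 Purified human 12hLO at 150 nM in 25 mM Hepes, 0.01% Triton X-100, pH 7.0, preincubated 15 min at room temperature with compound. Reaction started with 40 uM arachidonic acid, 30 min at room temperature. Hydroperoxide measured by Fe-xylenol orange, 573/405 nm absorbance ratio.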
# TDP1 cell CPT = growth inhibition of DT40 Tdp1-/-;hTDP1 cells with camptothecin (screen for TDP1 inhibitors). Potency, µM (top dose mostly 46.2 µM), for inactives: at the top dose activity change, negative = growth inhibition, most hits filed as inhibitors. chicken DT40 Tdp1-/-;hTDP1 cells + 20 nM CPT, ATP luminescence, 48 h. actives 12% (n = 420,000); also: potency is read from the fitted curve at half-maximal effect; nearly all actives have a fitted effect of over 55% in size
#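 Chicken DT40 Tdp1-/- cells complemented with human TDP1, 400 cells/well, exposed to compounds plus 20 nM camptothecin for at least 48 h at 37 C; viability read as ATP content by CellTiter-Glo luminescence.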
# IL-1B inflam inh = inhibitors of inflammasome signaling (IL-1 beta secretion); THP-1 LPS/ATP IL-1B secretion, AlphaLISA, 16 h; active compounds read low; activity change, % at 57.5 µM; actives 4.7% (n = 360,000); AID 743279; in the data active = activity change below about -50%; inconclusive = mostly about -30% to -49%
#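 Secreted IL-1B measured by AlphaLISA bead assay after 16 h compound exposure of THP-1 cells; compounds (final up to 57.5 uM) added 1 h before LPS (250 ng/mL) and ATP (1.25 mM) stimulation; lower signal means less secretion.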
# HT1080NT lethal = kills 2HG-producing HT-1080-NT fibrosarcoma cells; HT-1080-NT fibrosarcoma viability, CellTiter-Glo ATP luminescence, 48 h; AID 686970; Potency, µM (titrated, usually from 46.1 µM), inactives show top-dose activity, negative = less viability, most hits filed as cytotoxic; actives 1.6% (n = 360,000);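 also: NT is the 2HG producing partner of a matched IDH1 knockdown line; potency is read from the fitted curve at half-maximal effect; 0% = DMSO-treated cells and -100% = media-only wells without cells; nearly all actives have a fitted effect of over 55% in size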
#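 A 48-hour cytotoxicity screen used HT-1080-NT cells plated 2 hours before compound delivery. ATP-based CellTiter-Glo luminescence measured viability, normalized to DMSO and no-cell controls.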
# HT1080 IDH1KD tx = kills HT-1080 cells with IDH1 knockdown. Potency, µM (doses to about 46.1 µM), without a hit: at the highest dose activity, negative = toxicity, actives largely listed as cytotoxic. AID 686971. actives 2% (n = 360,000). HT-1080 IDH1 knockdown viability, ATP luminescence, 48 h;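 also: potency is read from the fitted curve at half-maximal effect; 0% = DMSO wells and -100% = cell-free medium wells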
#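 Cytotoxicity counter-line: IDH1KD HT-1080, 48 h, CellTiter-Glo. Curves classed by r2, magnitude and activity.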
# DT40 TDP1 no CPT = qHTS for Inhibitors of human tyrosyl-DNA phosphodiesterase 1 (TDP1): qHTS in cells in absence of CPT; Potency, µM (series often up to 46.2 µM), for the others: top-dose activity change, negative = growth inhibition, usual class: inhibitors; DT40 Tdp1-/- hTDP1 cells, no CPT, ATP luminescence, 48 h; actives 15% (n = 420,000); AID 686978, 2013; also: potency is read from the fitted curve at half-maximal effect; nearly all actives have a fitted effect of over 55% in size
#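 Stably hTDP1-transfected Tdp1-null chicken DT40 cells were treated with library compounds minus camptothecin and grown for at least 48 hr at 37 °C, after which cellular ATP was quantified by luminescence.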
# * marks the source's active call; other numbers are inactive results; i = inactive; ? = inconclusive; . = no result given; [ ] = remark or other dose. Unless noted, calls follow the shape of the dose curve; as a rule, active = well fitted curve in the direction sought with a large enough effect; inconclusive = small, poorly fitted or top-dose-only effect, or another doubt; inactive = no such curve, though single readings can be large; an effect the other way counts as inactive or inconclusive. Unless noted, % is scaled to controls: 0 for no effect and ±100 for the full control effect.
SMILES,12-LOX inh,TDP1 cell CPT,IL-1B inflam inh,HT1080NT lethal,HT1080 IDH1KD tx,DT40 TDP1 no CPT
CCOC(=O)C1=CCN(S(=O)(=O)c2ccccc2F)C1c1ccc(Cl)cc1 (stereo unspecified),-4%,?,10,-19%,-16%,?
Cc1cccc(-n2cnc3cc(C(=O)NCc4ccc(F)cc4)ccc32)c1,-7%,.,.,.,.,.
CCOC(=O)[C@]12CCCC=C1N(Cc1ccc(Cl)cc1Cl)C(=O)[C@H](CC(=O)N1CCOCC1)C2,-8%,?,8,-3%,2%,15µM*
CCN(c1ccccc1)c1ncnc2c1cnn2-c1ccc(C)cc1C,-11%,9.2µM*,.,.,.,9.2µM*
CC(Oc1ccc(C(C)(C)C)cc1)c1ccnc2nc(/N=C/N(C)C)nn12 (stereo unspecified),13%,16µM*,-3,-7%,?,?
COc1ccc(/C=C2\SC(=O)N(CC(=O)NCCC(C)C)C2=O)cc1OC,5%,21%,1,10%,13%,?
CCCn1c(CN(C)Cc2ccccc2)nc2c1c(=O)n(C)c(=O)n2C,0%,9.2µM*,-23,-16%,-18%,10µM*
Cc1ccc(CNC(=O)Nc2cc(C(=O)NCc3ccc(C(C)C)cc3)ccc2N2CCCC2)cc1,5%,?,.,.,.,?
O=C(NC1CCCCCC1)c1cc(-c2cccc(Br)c2)nc2ccccc12,11%,.,.,.,.,.
CCn1cc(CNC(=O)c2cc(COc3ccc(F)cc3Cl)on2)cn1,0%,21µM*,-21,?,-22%,5.8µM*
CCn1ccc2cc(S(=O)(=O)N3CCC(C(=O)NCc4ccc(OC(C)C)cc4)CC3)ccc21,-19%,?,.,.,.,-28%
Cc1ccc(NC(=O)Cn2c(=O)n(CCCCCC(=O)NCc3ccc(F)cc3)c(=O)c3sccc32)cc1C,-12%,?,.,.,.,6.5µM*
COc1ccc(N(CC(=O)Nc2ccccc2F)S(=O)(=O)c2ccc(C)c([N+](=O)[O-])c2)cc1,-6%,?,-9,-15%,-10%,23µM*
Cn1cc(-c2nc3cnc(N4CCNCC4)nc3n(C3CC3)c2=O)c2ccccc21,?,13µM*,.,.,.,5.8µM*
CCn1ncc(N2CCCC(CC(=O)Nc3ccc(F)c(F)c3)C2)cc1=O (stereo unspecified),25%,.,.,.,.,.
N#Cc1c(-c2ccccc2F)cc(C2CC2)nc1SCC(=O)c1cccs1,-16%,18µM*,i,20%,1%,18µM*
COc1ccc(CNC(=O)CSc2cc(C)nc3c(-c4ccccc4OC)c(C)nn23)cc1,-9%,.,.,.,.,.
CCOc1ccc(CSCCNC(=S)Nc2ccc(OC)cc2)cc1,45µM*,?,-3,?,-17%,23µM*
O=C(NC(=S)Nc1ccc(S(=O)(=O)Nc2ccccc2)cc1)C1CC1,?,7%,1,7%,8%,-5%
CCOC(=O)c1cccc(NC(=O)Cc2ccc(NC(=O)N3CCCCc4ccccc43)cc2)c1,-8%,5.2µM*,.,.,.,4.6µM*
Cc1cc(C)c(C#N)c(SCC(=O)Nc2ccc3c(c2)OCO3)n1,0%,-18%,46,16%,13%,-23%
CCc1ccccc1N1C(=O)N(Cc2cc(=O)n3ccccc3n2)c2ccccc2S1(=O)=O,-25%,23µM*,.,.,.,18µM*
O=C(C1CCC(Cn2c(=S)[nH]c3ccccc3c2=O)CC1)N1CCN(c2ccccn2)CC1 (stereo unspecified),-3%,?,13,-1%,-4%,23µM*
COc1cc(CNC(=O)c2cnc3c(c2)N(c2ccccc2OC)CCC3)cc(OC)c1,13%[176 µM],.,.,.,.,.
O=C(NC1CCCCCCC1)C1CCN(c2nc3ccccc3o2)CC1,-29%,?,-19,?,-30%,16µM*
SMILES,12-LOX inh,TDP1 cell CPT,IL-1B inflam inh,HT1080NT lethal,HT1080 IDH1KD tx,DT40 TDP1 no CPT
Cc1ccccc1Nc1c(-c2ccc(Cl)s2)nc2ccccn12,.,-5%,.,-3%,-3%,?
COc1ccc2nc3ccccc3[n+]([O-])c2c1,?,-10%,-25,-11%,-5%,?
CCCS(=O)(=O)N1CCC(N2C(=O)[C@H](OC)[C@@H]2c2ccncc2)CC1,41%,.,.,.,.,.
Cc1cc(C)c(NC(=O)COC(=O)C2CCCCC2)c(C)c1,-4%,9%,-15,-5%,-2%,2%
CCCCCn1c(C(Cc2ccccc2)NC(C)=O)nc2ccccc21 (stereo unspecified),0%,?,-14,15%,3%,26µM*
CC(=O)Nc1cccc(NC(=O)c2cc(-c3cccnc3)nc3ccc(Br)cc23)c1,-1%,18µM*,-19,?,?,18µM*
Nc1nc(Nc2ccc(Cl)cc2)nc(-c2cc3ccccc3o2)n1,1%,.,.,.,.,.
CC(C)(C)OC(=O)NCc1ccc(NC(=O)c2nc[nH]c2C(=O)N[C@@H](Cc2ccccc2)C(=O)OCc2ccccc2)cc1,14%,?,-65*,?,?,?
COc1ccc(C(=O)OCc2ncc(-c3ccccc3)o2)c(O)c1,9%,.,.,.,.,.
O=C(c1ccccc1F)N1CCCC2(CC(c3ccccn3)=NO2)C1 (stereo unspecified),7%[6.33 µM],.,.,.,.,.
CCOc1ccc(OCCOC(=O)CCC(=O)c2ccc(F)cc2)cc1,13%,.,.,.,.,.
CCN=C1S/C(=C\c2ccc(OCC)c(OC)c2)C(=O)N1CC,-9%,?,-51*,-3%,-17%,21µM*
O=C1c2[nH]nc(-c3ccc(F)cc3)c2C(c2ccccc2F)N1c1ccccc1 (stereo unspecified),?,?,.,.,.,21µM*
COc1cc2c3nnc(-c4ccccc4)c-3cn(Cc3ccc(F)cc3)c2cc1OC,?,8.2µM*,-192*,18µM*,21µM*,15µM*
COc1ccc(-c2cc3nc4c(c(=O)n3[nH]2)CN(C(=O)c2ccc(Cc3c(C)noc3C)o2)CC4)cc1,36%,.,.,.,.,.
CN(C)c1ccc(/C=C2\Cc3ccccc3C2=O)cc1,.,?,.,.,.,3.5µM*
CC(C)CC(=O)Nc1ccc(C(=O)NNC(=S)NC(=O)C2CCCCC2)cc1,26%,15µM*,29,7.9µM*,?,16µM*
CC1CCc2cc(F)cc3c(O)c(C(=O)NCCN(C)C)c(=O)n1c23 (stereo unspecified),15%,21µM*,?,?,5%,18µM*
CCOC(=O)/C=c1\s/c(=C\c2ccccc2C)c(=O)n1CC(=O)NCc1ccc2c(c1)OCO2,-27%,?,16,?,?,?
